HT1080NT lethal – kills 2HG-producing HT-1080-NT fibrosarcoma cells; HT-1080-NT fibrosarcoma viability, CellTiter-Glo ATP luminescence, 48 h; AID 686970; Potency, µM (highest dose often 46.1 µM), most hits filed as cytotoxic; hit rate 1.6% among 360,000;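 note: NT is the 2HG producing partner of a matched IDH1 knockdown line; nearly all actives have a fitted effect of over 55% in size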
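Viability by CellTiter-Glo luminescence after 48 h compound exposure at 37C of HT-1080-NT cells (750/well, RPMI, 5% FBS). % activity scaled between DMSO wells and medium-only wells, then curve-fitted and categorized by curve class.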
HT1080 IDH1KD tx – HT-1080 IDH1 knockdown cell toxicity (counter line). HT-1080 IDH1 knockdown viability, ATP luminescence, 48 h. Potency, µM (titrated, usually from 46.1 µM), usual class: cytotoxic. hit rate 2% among 360,000. AID 686971
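Cytotoxicity counter-line: IDH1KD HT-1080, 48 h, CellTiter-Glo. Curves classed by r2, magnitude and activity.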
IL-1B inflam inh – blocks inflammasome-driven IL-1 beta release; hit rate 4.7% among 360,000; AID 743279; activity change, % at 57.5 µM; THP-1 LPS/ATP IL-1B secretion, AlphaLISA, 16 h; hits give low values; in the data active = activity change below about -50%; inconclusive = mostly about -30% to -49%
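THP-1 cells pretreated 1 hr with compounds (up to 57.5 uM final), then stimulated with LPS (250 ng/mL final) plus ATP (1.25 mM final); secreted IL-1B measured by AlphaLISA after 16 hr, decreased signal indicating inhibition.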
TDP1 cell noCPT – qHTS for Inhibitors of human tyrosyl-DNA phosphodiesterase 1 (TDP1): qHTS in cells in absence of CPT; DT40 Tdp1-/- hTDP1 cells, no CPT, ATP luminescence, 48 h; Potency, µM (doses to about 46.2 µM), most hits filed as inhibitors; hit rate 15% among 420,000; note: nearly all actives have a fitted effect of over 55% in size
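Seeded 400 DT40-hTDP1 cells/well (vehicle DMSO, no 20 nM CPT); pinned compounds; ≥48 hr at 37 °C; CellTiter-Glo luminescence as viability measure.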
DT40 TDP1 CPT – growth inhibition of DT40 Tdp1-/-;hTDP1 cells with camptothecin (screen for TDP1 inhibitors) | AID 686979 | hit rate 12% among 420,000 | Potency, µM (doses to about 46.2 µM), usual class: inhibitors | chicken DT40 Tdp1-/-;hTDP1 cells + 20 nM CPT, ATP luminescence, 48 h; note: nearly all actives have a fitted effect of over 55% in size
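Chicken DT40 Tdp1-/- cells stably complemented with human TDP1 were seeded at 400 cells/well in medium containing 20 nM camptothecin, exposed to pin-transferred compounds, and grown at 37 °C for at least 48 hr. Viability was read as ATP luminescence.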
Each line names hits and unclear results; the compound was inactive in the other large screens. The list is not random: actives were taken first. Their share in the collection is about 19%. Unless noted, calls come from the whole dose curve; as a rule, active = well fitted curve in the direction sought with a large enough effect; inconclusive = small, poorly fitted or top-dose-only effect, or another doubt; inactive = no such curve, though single readings can be large; an effect the other way counts as inactive or inconclusive.

CNC(=O)c1[nH]cnc1C(=O)N[C@@H](C)C(=O)OCc1ccccc1	DT40 TDP1 CPT inconclusive
Cc1ccc(S(=O)(=O)C(CNC(=O)C(C)C)c2cccs2)cc1 (configuration not stated)	none
CCc1ccc(S(=O)(=O)N(C(=O)c2ccncc2)c2ccc(OC(=O)c3ccncc3)cc2)cc1	IL-1B inflam inh -61, TDP1 cell noCPT inconclusive, DT40 TDP1 CPT inconclusive
CC(=O)NC(=S)Nc1ccc(NC(=O)COc2ccc(Cl)cc2Cl)cc1	HT1080NT lethal inconclusive, HT1080 IDH1KD tx inconclusive, IL-1B inflam inh inconclusive, TDP1 cell noCPT 6.51µM, DT40 TDP1 CPT inconclusive
OC(CNCCc1ccc(C(F)(F)F)cc1)COc1cccc2ccccc12 (configuration not stated)	IL-1B inflam inh -62.6, TDP1 cell noCPT inconclusive, DT40 TDP1 CPT inconclusive
CCOC(=O)c1cc(CC)sc1NC(=O)CSc1nc2ccccc2c(=O)n1Cc1ccco1	TDP1 cell noCPT inconclusive, DT40 TDP1 CPT inconclusive
CC(CC(=O)NCCc1ccc(S(N)(=O)=O)cc1)c1ccccc1 (configuration not stated)	none
COc1ccc(OC)c(CCNC(=O)CCn2c(=O)c3cccn3c3cccnc32)c1	TDP1 cell noCPT 16µM, DT40 TDP1 CPT inconclusive (no result: HT1080NT lethal, HT1080 IDH1KD tx, IL-1B inflam inh)
CCOc1ccccc1C1C(C(=O)Nc2ccccc2)=C(C)Nc2nc(SCC(=O)c3ccc(C)cc3)nn21 (configuration not stated)	TDP1 cell noCPT 9.2µM, DT40 TDP1 CPT 7.31µM (no result: HT1080NT lethal, HT1080 IDH1KD tx, IL-1B inflam inh)
COc1cccc(CNC(=O)c2cccc(Br)c2)c1	TDP1 cell noCPT inconclusive, DT40 TDP1 CPT inconclusive
CC(C)COP(=O)(OCC(C)C)C(Nc1ccccc1)c1ccc2c(c1)OCO2 (configuration not stated)	IL-1B inflam inh -62, TDP1 cell noCPT inconclusive, DT40 TDP1 CPT 15µM
O=C(Nc1ccccc1C(=O)NC(Cc1ccccc1)C(=O)NC1CCCCCC1)c1ccccc1 (configuration not stated)	TDP1 cell noCPT 23µM, DT40 TDP1 CPT inconclusive
[2H]c1c([2H])c([2H])c(C(=O)c2sc(N3CCCCCC3)nc2-c2ccccc2)c([2H])c1[2H]	TDP1 cell noCPT 16.4µM, DT40 TDP1 CPT inconclusive
CSc1cnn(Cc2ccccc2)c(=O)c1SCc1ccccc1	TDP1 cell noCPT inconclusive, DT40 TDP1 CPT inconclusive
CC(C)(C)c1ccc(C(=O)NC(=S)N2CCCC2)cc1	TDP1 cell noCPT inconclusive
Cc1ncccc1C(=O)N1CCCC(c2cc(C(=O)Nc3ccc(C(C)(C)C)cc3)no2)C1 (configuration not stated)	HT1080NT lethal 21µM, HT1080 IDH1KD tx inconclusive, TDP1 cell noCPT 12µM, DT40 TDP1 CPT 13µM
CCN(CC)C(=O)Oc1ccc(Br)c2ccccc12	TDP1 cell noCPT inconclusive, DT40 TDP1 CPT inconclusive
CCCN(C(=O)c1ccccc1Cc1ccccc1)C1CCS(=O)(=O)C1 (configuration not stated)	none
Cc1cccc(C)c1N1C(=O)c2ccccc2NC(=O)C1C(=O)Nc1ccc(N2CCOCC2)cc1 (configuration not stated)	TDP1 cell noCPT 15µM, DT40 TDP1 CPT inconclusive
O=C1CC(c2ccco2)CC(O)=C1C=Nc1cc(Cl)ccc1O (configuration not stated)	TDP1 cell noCPT 18.4µM, DT40 TDP1 CPT 14.6µM
CCCSc1nnc(CSc2nc(C)cc(C)n2)n1C	none
O=C(Cc1cccs1)N1CCN(S(=O)(=O)c2ccc(F)c(F)c2)CC1	none
CCOC(=O)/C(=N/O)C1=NC(C)(C)Cc2cc(C)c(C)cc21	IL-1B inflam inh -71.7
Cc1cccc(C)c1NC(=O)C(C)n1c(-c2ccc(=O)[nH]c2)nc2ccccc21 (configuration not stated)	none
CC(=O)c1ccc(F)c(-c2cc(C)cc3c2OC(CNC(=O)Cn2nc(C)nc2C)C3)c1 (configuration not stated)	none (no result: HT1080NT lethal, HT1080 IDH1KD tx, IL-1B inflam inh)
CCN(CC)CCNC(=O)c1ccc(NC(=O)COc2ccccc2F)cc1	none
Cc1ccc(C(C)C)c(OCC(=O)N2CCOCC2)c1	none
COCCn1c(=NC(=O)/C=C/c2ccccc2)sc2cc(NC(C)=O)ccc21	TDP1 cell noCPT inconclusive
CCCCN(C(=O)c1ccc(N2C(=O)c3ccccc3C2=O)cc1)c1c(N)n(CC(C)C)c(=O)[nH]c1=O	none
COc1ccc2cc3cc(C(=O)NCc4ccc5c(c4)OCO5)oc3nc2c1	none
O=C1NC(Cc2ccc(O)cc2)c2nc3cc(F)ccc3c(=O)n2-c2ncccc21 (configuration not stated)	none
COc1ccc2c(c1)c(=O)oc1cc(OCC(=O)N3CCCC(C)C3)ccc12 (configuration not stated)	TDP1 cell noCPT 13µM, DT40 TDP1 CPT inconclusive
COc1ccccc1CNC(=O)COC(=O)CCC(=O)c1cccs1	none
CCN(Cc1ccccc1)C(=O)COC(=O)Cn1cnc2ccccc21	none
CC1CC(C)(C)CC2(C1)NC(=O)N(CC(=O)N1CCN(S(=O)(=O)c3cccc(Cl)c3Cl)CC1)C2=O (configuration not stated)	TDP1 cell noCPT inconclusive, DT40 TDP1 CPT 18µM
O=C(COC(=O)c1ccccc1C(=O)OCC(=O)NCCc1c[nH]c2ccccc12)NCCc1c[nH]c2ccccc12	HT1080NT lethal inconclusive, TDP1 cell noCPT 23µM, DT40 TDP1 CPT inconclusive
Cc1c(Cc2ccccc2)c(=O)oc2c(O)c(O)ccc12	TDP1 cell noCPT inconclusive
Cc1cc(C)n2nc(C(=O)N/N=C/c3c4ccccc4cc4ccccc34)nc2n1	HT1080NT lethal inconclusive, HT1080 IDH1KD tx inconclusive, TDP1 cell noCPT 21µM, DT40 TDP1 CPT 23µM
CCOC(=O)C1=c2s/c(=C\c3cccnc3)c(=O)n2C(N)=C(C(=O)OC)C1c1cccnc1 (configuration not stated)	TDP1 cell noCPT 15µM, DT40 TDP1 CPT 23µM
O=C(Nc1cccc(F)c1)N1CCCC2(CCN(C(=O)c3csnn3)CC2)C1	none (no result: HT1080NT lethal, HT1080 IDH1KD tx, IL-1B inflam inh)
COc1ccccc1-c1ccc(/C=C2\C=CC(=O)O2)o1	HT1080 IDH1KD tx inconclusive, TDP1 cell noCPT inconclusive, DT40 TDP1 CPT 20.6µM (no result: IL-1B inflam inh)
CC(O)CNCCCOc1cccc(Oc2ccccc2)c1 (configuration not stated)	HT1080 IDH1KD tx inconclusive, IL-1B inflam inh -56, TDP1 cell noCPT 16µM, DT40 TDP1 CPT 16µM
COc1ccc(N2CCN(C(CNC(=O)C(C)(C)C)c3cccnc3)CC2)cc1 (configuration not stated)	TDP1 cell noCPT inconclusive
CCOc1ccc(S(=O)(=O)N2CCCC(C(=O)N3CCOCC3)C2)cc1 (configuration not stated)	none
O=C1N(Cc2cccc(Cl)c2)C[C@@H]2C[C@@H](c3cccc4ncccc34)N3CCC[C@@]123	IL-1B inflam inh -74.1, TDP1 cell noCPT 23.1µM, DT40 TDP1 CPT 23.1µM
Cc1c(Cl)cccc1NC(=O)CCS(=O)(=O)c1cccc2nsnc12	TDP1 cell noCPT inconclusive, DT40 TDP1 CPT 15µM (no result: HT1080NT lethal, HT1080 IDH1KD tx, IL-1B inflam inh)
COc1ccc(C(=O)C2CCCN(C(=O)c3cccnc3OC)C2)c(C)c1 (configuration not stated)	TDP1 cell noCPT inconclusive, DT40 TDP1 CPT inconclusive
CN(CC(=O)Nc1ccc(F)c(Cl)c1)S(=O)(=O)c1cccc2nsnc12	TDP1 cell noCPT 18µM, DT40 TDP1 CPT 21µM

Source: PubChem BioAssay (National Center for Advancing Translational Sciences (NCATS))
